Results filed as inconclusive are left out. Active and inactive are the calls of the source. Calls follow the shape of the dose curve; as a rule, active = well fitted curve in the direction sought with a large enough effect in the repeat runs; inconclusive = weak or mixed curves; inactive = no such curve, though single readings can be large; an effect the other way counts as inactive or inconclusive.

The values that follow come from PubChem BioAssay (Tox21).
% is scaled to controls: 0 for no effect and ±100 for the full control effect.

System in the first assay: not listed separately
Put plainly: Caspase-3/7 induction in CHO-K1 cells by small molecules, qHTS assay (AID 1346980). Also: nearly all actives have a fitted effect of over 15% in size. As to conditions: CHO-K1 caspase-3/7 induction, Caspase-Glo luminescence, 17 h; series mostly up to 92.4 µM; caspase-3/7 activation: at the top concentration. In short, it runs like this:
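Wild-type cells were seeded at 1,500 per well and settled 5 hr at 37 C, 5% CO2, then exposed to DMSO-dissolved compounds for 17 hr. Caspase-Glo 3/7 reagent was added, and luminescence was read after 30min at room temperature.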
(qHTS replaces the single test concentration by a dilution series.)
As for `C=C(C)C(=O)OCCOC1CC2CC1C1C=CCC21` (stereo not given), the “caspase-3/7 activation” value was 1.05% (inactive).

With `Cc1ccc(OC(=O)CC(C)C)cc1`, the “caspase-3/7 activation” value was 1.23% (inactive).

With `COC(=O)c1c(C)cc(O)c(C)c1O`, the “caspase-3/7 activation” value is 0.559% (inactive).

Consider `O=CN1CCCCC1`, for which the “caspase-3/7 activation” value is 0.28% (inactive).

On to `NS(=O)(=O)c1cc2c(cc1C(F)(F)F)NCNS2(=O)=O`, for which the “caspase-3/7 activation” value was -0.0809% [at 42.5 µM] (inactive).

As for `CC(=O)c1ccc(O)c(C(N)=O)c1`, the “caspase-3/7 activation” value was 0.946% [at 42.5 µM] (inactive).

On to `c1cc2ccc3ccc4ccc5cccc6c(c1)c2c3c4c56`, for which the caspase-3/7 activation is 0.273% [at 3.27 µM] (inactive).

For `O=C(O)/C=C(\CC(=O)O)C(=O)O`, the “caspase-3/7 activation” value was 4.04% [at 42.5 µM] (inactive).

On to `Cc1cc(C)c(C)c(C)c1`, for which the “caspase-3/7 activation” value is 0.339% (inactive).

Consider `O=C1CC2(CCCC2)CC(=O)N1CCNCC1COc2ccccc2O1` (stereo not given), for which the “caspase-3/7 activation” value was -0.698% [at 42.5 µM] (inactive).

In the case of `CC[C@@]1(c2ccccc2)NC(=O)N(C)C1=O`, the “caspase-3/7 activation” value was 0.335% [at 42.5 µM] (inactive).

As to `C[C@@H]1CCC[C@H](C)N1CCCC(O)(c1ccccc1)c1ccccn1` (stereo not given in full), the “caspase-3/7 activation” value is 1.06% [at 42.5 µM] (inactive).

In the case of `CN(C)CCC[C@@]1(c2ccc(F)cc2)OCc2cc(C#N)ccc21`, the “caspase-3/7 activation” value was 0.183% [at 42.5 µM] (inactive).

Regarding `CCOC(=O)[C@H](CCc1ccccc1)N[C@H]1CS[C@H](c2cccs2)CN(CC(=O)O)C1=O`, the “caspase-3/7 activation” value was 0.179% [at 42.5 µM] (inactive).

System in a further assay: not listed separately
In words: Caspase-3/7 induction in HepG2 cells by small molecules, qHTS cell viability counter screen (AID 1346981). Also: nearly all actives have a fitted effect of over 30% in size. Conditions: CellTiter-Fluor fluorescence, 17 h; series mostly up to 92.4 µM; activity change, negative = cytotoxicity: at the top concentration. In short, it runs like this: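 CellTiter-Fluor fluorescence measured viability in the same wells used for Caspase-Glo 3/7. HepG2 (wild type) at 2,000 cells/well were pre-incubated 5 hr, dosed, and given reagent at 16 hr, with 1 hr further at 37C.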
Turning to `CCOC(=O)c1ccc(N(C)C)cc1`, the “activity change, negative = cytotoxicity” value is -2.51% (inactive).

Consider `C[Si](C)(C)O[Si](O)(O)O`, for which the “activity change, negative = cytotoxicity” value was -0.495% (inactive).

Regarding `CCC(C)SSC(C)CC` (stereo not given), the “activity change, negative = cytotoxicity” value is 7.39% (inactive).

Consider `CC(C)(C)OC=O`, for which the “activity change, negative = cytotoxicity” value was -2.92% (inactive).

For the compound `CCNC(=O)C(C)OC(=O)Nc1ccccc1` (stereo not given), the “activity change, negative = cytotoxicity” value is 8.39% (inactive).

As to `C=CCN(CC=C)CC=C`, the “activity change, negative = cytotoxicity” value is 2.92% (inactive).

For the compound `COc1cc2nc(N3CCN(C(=O)C4CCCO4)CC3)nc(N)c2cc1OC` (stereo not given), the “activity change, negative = cytotoxicity” value was 1.16% [at 42.5 µM] (inactive).

Regarding `Cc1cc(=O)oc2cc(O[C@@H]3SC[C@@H](O)[C@H](O)[C@H]3O)ccc12`, the “activity change, negative = cytotoxicity” value is -1.15% [at 42.5 µM] (inactive).

Turning to `COc1ccccc1N1CCN(CC(O)COc2cc(OC)c(OC)c(OC)c2)CC1` (stereo not given), the “activity change, negative = cytotoxicity” value is -3.43% [at 42.5 µM] (inactive).

As for `COC(=O)N/N=C/c1c[n+]([O-])c2ccccc2[n+]1[O-]`, the “activity change, negative = cytotoxicity” value was -1.5% [at 42.5 µM] (inactive).

For the compound `COC(=O)c1cc(Cl)c(NC(C)=O)cc1OC`, the “activity change, negative = cytotoxicity” value is 4.65% [at 42.5 µM] (inactive).

With `CC(=O)Nc1ccc(OCCOCCOc2ccc(NC(C)=O)cc2)cc1`, the “activity change, negative = cytotoxicity” value was 1.95% [at 42.5 µM] (inactive).

With `CC(O)CCCCn1c(=O)c2c(ncn2C)n(C)c1=O` (stereo not given), the “activity change, negative = cytotoxicity” value is 1.05% [at 42.5 µM] (inactive).

Turning to `O=Cc1ccc(C(=O)O)cc1`, the “activity change, negative = cytotoxicity” value was -1.31% (inactive).

Consider `O=S(=O)(O)c1cc(I)c(O)c2ncccc12`, for which the “activity change, negative = cytotoxicity” value is 0.48% [at 42.5 µM] (inactive).

Take `CC(C)(C)c1ccc(C(=O)CCCCl)cc1`: the “activity change, negative = cytotoxicity” value is 8.57% [at 42.5 µM] (inactive).

For the compound `CC(C)(C)C(=O)CC(=O)C(C)(C)C`, the “activity change, negative = cytotoxicity” value was -4.66% (inactive).

As to `C=CC(=O)CC`, the “activity change, negative = cytotoxicity” value is 5.8% (inactive).

Take `CCCCC(O)/C=C(C)/C=C/C=C/C(=O)N1CCCC1=O` (stereo not given): the “activity change, negative = cytotoxicity” value was 0.305% [at 42.5 µM] (inactive).

For `CCN1CCN(C(=O)N[C@@H](C(=O)N[C@@H]2C(=O)N3[C@@H]2SC(C)(C)[C@H]3C(=O)O)c2ccccc2)C(=O)C1=O`, the “activity change, negative = cytotoxicity” value is 7.07% [at 42.5 µM] (inactive).

Consider `COc1ccc2cc(CCC(C)=O)ccc2c1`, for which the “activity change, negative = cytotoxicity” value is 4.42% [at 42.5 µM] (inactive).

Take `c1coc(Cn2cccc2)c1`: the “activity change, negative = cytotoxicity” value is 1.84% (inactive).

`CCC(C)c1nccnc1OC` (stereo not given): the “activity change, negative = cytotoxicity” value is 0.351% (inactive).

On to `C=C(C)C(=O)OCCOC1CC2CC1C1C=CCC21` (stereo not given), for which the “activity change, negative = cytotoxicity” value was 3.58% (inactive).

Consider `Cc1ccc(OC(=O)CC(C)C)cc1`, for which the “activity change, negative = cytotoxicity” value is -1.12% (inactive).

As for `COC(=O)c1c(C)cc(O)c(C)c1O`, the “activity change, negative = cytotoxicity” value was 11.7% (inactive).

For `O=CN1CCCCC1`, the “activity change, negative = cytotoxicity” value was -4.14% (inactive).

With `NS(=O)(=O)c1cc2c(cc1C(F)(F)F)NCNS2(=O)=O`, the “activity change, negative = cytotoxicity” value is 9.41% [at 42.5 µM] (inactive).

Take `CC(=O)c1ccc(O)c(C(N)=O)c1`: the “activity change, negative = cytotoxicity” value is 4.11% [at 42.5 µM] (inactive).

In the case of `c1cc2ccc3ccc4ccc5cccc6c(c1)c2c3c4c56`, the activity change, negative = cytotoxicity is -2.99% [at 3.27 µM] (inactive).

As for `O=C(O)/C=C(\CC(=O)O)C(=O)O`, the “activity change, negative = cytotoxicity” value was 3.56% [at 42.5 µM] (inactive).

With `Cc1cc(C)c(C)c(C)c1`, the “activity change, negative = cytotoxicity” value was 1.04% (inactive).

With `O=C1CC2(CCCC2)CC(=O)N1CCNCC1COc2ccccc2O1` (stereo not given), the “activity change, negative = cytotoxicity” value is 6.76% [at 42.5 µM] (inactive).

For the compound `CC[C@@]1(c2ccccc2)NC(=O)N(C)C1=O`, the “activity change, negative = cytotoxicity” value is 7.22% [at 42.5 µM] (inactive).

For `C[C@@H]1CCC[C@H](C)N1CCCC(O)(c1ccccc1)c1ccccn1` (stereo not given in full), the “activity change, negative = cytotoxicity” value was 1.73% [at 42.5 µM] (inactive).

In the case of `CN(C)CCC[C@@]1(c2ccc(F)cc2)OCc2cc(C#N)ccc21`, the “activity change, negative = cytotoxicity” value is -4.16% [at 42.5 µM] (inactive).

Turning to `CCOC(=O)[C@H](CCc1ccccc1)N[C@H]1CS[C@H](c2cccs2)CN(CC(=O)O)C1=O`, the “activity change, negative = cytotoxicity” value was -0.876% [at 42.5 µM] (inactive).

In a further assay the target is Nuclear receptor subfamily 1 group I member 2 (Homo sapiens) (UniProt O75469). Put plainly: Human pregnane X receptor (PXR) small molecule agonists, qHTS assay (AID 1346982). Also: nearly all actives have a fitted effect of over 35% in size. Also: potency is read from the fitted curve at half-maximal effect. Conditions: PXR-Luc HepG2, CYP3A4 luciferase reporter, 24 h; series mostly up to 92.4 µM; activation: at the top concentration. The method in brief: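 Agonist mode: luminescence from ONE-Glo after 24 h compound exposure at 37C in HepG2 cells carrying hPXR-responsive CYP3A4 luciferase, plated in charcoal-stripped serum medium 5 h beforehand.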
Nuclear receptor subfamily 1 group I member 2 (Homo sapiens), sequence (O75469 whole entry, looked up): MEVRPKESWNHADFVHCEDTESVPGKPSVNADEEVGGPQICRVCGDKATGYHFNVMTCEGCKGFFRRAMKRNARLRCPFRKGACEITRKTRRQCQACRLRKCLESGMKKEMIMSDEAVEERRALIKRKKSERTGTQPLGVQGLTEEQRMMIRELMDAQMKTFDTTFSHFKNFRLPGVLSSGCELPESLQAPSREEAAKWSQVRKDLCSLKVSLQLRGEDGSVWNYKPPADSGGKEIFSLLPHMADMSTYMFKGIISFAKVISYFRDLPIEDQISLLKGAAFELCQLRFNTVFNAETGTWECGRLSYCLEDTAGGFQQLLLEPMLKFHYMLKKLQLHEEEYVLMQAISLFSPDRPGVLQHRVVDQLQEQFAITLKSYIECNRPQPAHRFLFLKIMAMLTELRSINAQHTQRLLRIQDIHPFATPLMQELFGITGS
For `Cc1nc2ccc(Cl)cc2[nH]1`, the Potency is 12.2 µM (active).

As for `CCOC(=O)c1ccc(N(C)C)cc1`, the Potency was 54.5 µM (active).

In the case of `C[Si](C)(C)O[Si](O)(O)O`, the “activation” value was 1.52% (inactive).

`CC(C)(C)OC=O`: the “activation” value was 27.7% (inactive).

Take `CCNC(=O)C(C)OC(=O)Nc1ccccc1` (stereo not given): the “activation” value was 14.8% (inactive).

`C=CCN(CC=C)CC=C`: the “activation” value is -0.782% (inactive).

For the compound `Cc1cc(=O)oc2cc(O[C@@H]3SC[C@@H](O)[C@H](O)[C@H]3O)ccc12`, the “activation” value was 3.17% [at 42.5 µM] (inactive).

On to `COc1ccccc1N1CCN(CC(O)COc2cc(OC)c(OC)c(OC)c2)CC1` (stereo not given), for which the “activation” value was -6.05% [at 42.5 µM] (inactive).

Regarding `COC(=O)N/N=C/c1c[n+]([O-])c2ccccc2[n+]1[O-]`, the “activation” value was 2.23% [at 42.5 µM] (inactive).

In the case of `COC(=O)c1cc(Cl)c(NC(C)=O)cc1OC`, the “activation” value is 8.64% [at 42.5 µM] (inactive).

For the compound `CC(=O)Nc1ccc(OCCOCCOc2ccc(NC(C)=O)cc2)cc1`, the “activation” value is -4.43% [at 42.5 µM] (inactive).

Take `CC(O)CCCCn1c(=O)c2c(ncn2C)n(C)c1=O` (stereo not given): the “activation” value is 14.9% [at 42.5 µM] (inactive).

For the compound `O=Cc1ccc(C(=O)O)cc1`, the “activation” value was 1.3% (inactive).

Turning to `O=S(=O)(O)c1cc(I)c(O)c2ncccc12`, the “activation” value is -0.807% [at 42.5 µM] (inactive).

Take `CC(C)(C)c1ccc(C(=O)CCCCl)cc1`: the Potency was 26.6 µM (active).

In the case of `C=CC(=O)CC`, the “activation” value was 7.59% (inactive).

Regarding `CCCCC(O)/C=C(C)/C=C/C=C/C(=O)N1CCCC1=O` (stereo not given), the “activation” value is -1.5% [at 42.5 µM] (inactive).

Turning to `CCN1CCN(C(=O)N[C@@H](C(=O)N[C@@H]2C(=O)N3[C@@H]2SC(C)(C)[C@H]3C(=O)O)c2ccccc2)C(=O)C1=O`, the “activation” value was 7.99% [at 42.5 µM] (inactive).

Turning to `COc1ccc2cc(CCC(C)=O)ccc2c1`, the Potency was 10.6 µM (active).

With `Cc1ccc(OC(=O)CC(C)C)cc1`, the “activation” value was 11% (inactive).

For `O=CN1CCCCC1`, the “activation” value was 4.4% (inactive).

`CC(=O)c1ccc(O)c(C(N)=O)c1`: the “activation” value is -1.73% [at 42.5 µM] (inactive).

With `c1cc2ccc3ccc4ccc5cccc6c(c1)c2c3c4c56`, the activation is 3.44% [at 3.27 µM] (inactive).

With `O=C(O)/C=C(\CC(=O)O)C(=O)O`, the “activation” value is -0.467% [at 42.5 µM] (inactive).

For `Cc1cc(C)c(C)c(C)c1`, the “activation” value is 7.46% (inactive).

Consider `O=C1CC2(CCCC2)CC(=O)N1CCNCC1COc2ccccc2O1` (stereo not given), for which the Potency was 13.3 µM (active).

Take `C[C@@H]1CCC[C@H](C)N1CCCC(O)(c1ccccc1)c1ccccn1` (stereo not given in full): the “activation” value is 21% [at 42.5 µM] (inactive).

For the compound `CN(C)CCC[C@@]1(c2ccc(F)cc2)OCc2cc(C#N)ccc21`, the “activation” value was -1.24% [at 42.5 µM] (inactive).

Turning to `CCOC(=O)[C@H](CCc1ccccc1)N[C@H]1CS[C@H](c2cccs2)CN(CC(=O)O)C1=O`, the “activation” value was 5.34% [at 42.5 µM] (inactive).
